# Laboratory results taken from PMC4336329 (PLoS ONE, 2015).
# The campaign covered roughly 310,000 compounds. About 2,200 (0.71%) showed an effect of 50% or more. Effects have a minus sign here. Many of the other results were omitted from the sample, so strong results are more common in it than they were.
# Target: human ether-à-go-go-related gene (hERG) potassium channel (human, UniProt Q12809)
# Test: primary screen, population patch clamp on CHO cells stably expressing hERG; higher = less effect of the substance
# human ether-à-go-go-related gene (hERG) potassium channel, sequence (Q12809 whole entry, looked up): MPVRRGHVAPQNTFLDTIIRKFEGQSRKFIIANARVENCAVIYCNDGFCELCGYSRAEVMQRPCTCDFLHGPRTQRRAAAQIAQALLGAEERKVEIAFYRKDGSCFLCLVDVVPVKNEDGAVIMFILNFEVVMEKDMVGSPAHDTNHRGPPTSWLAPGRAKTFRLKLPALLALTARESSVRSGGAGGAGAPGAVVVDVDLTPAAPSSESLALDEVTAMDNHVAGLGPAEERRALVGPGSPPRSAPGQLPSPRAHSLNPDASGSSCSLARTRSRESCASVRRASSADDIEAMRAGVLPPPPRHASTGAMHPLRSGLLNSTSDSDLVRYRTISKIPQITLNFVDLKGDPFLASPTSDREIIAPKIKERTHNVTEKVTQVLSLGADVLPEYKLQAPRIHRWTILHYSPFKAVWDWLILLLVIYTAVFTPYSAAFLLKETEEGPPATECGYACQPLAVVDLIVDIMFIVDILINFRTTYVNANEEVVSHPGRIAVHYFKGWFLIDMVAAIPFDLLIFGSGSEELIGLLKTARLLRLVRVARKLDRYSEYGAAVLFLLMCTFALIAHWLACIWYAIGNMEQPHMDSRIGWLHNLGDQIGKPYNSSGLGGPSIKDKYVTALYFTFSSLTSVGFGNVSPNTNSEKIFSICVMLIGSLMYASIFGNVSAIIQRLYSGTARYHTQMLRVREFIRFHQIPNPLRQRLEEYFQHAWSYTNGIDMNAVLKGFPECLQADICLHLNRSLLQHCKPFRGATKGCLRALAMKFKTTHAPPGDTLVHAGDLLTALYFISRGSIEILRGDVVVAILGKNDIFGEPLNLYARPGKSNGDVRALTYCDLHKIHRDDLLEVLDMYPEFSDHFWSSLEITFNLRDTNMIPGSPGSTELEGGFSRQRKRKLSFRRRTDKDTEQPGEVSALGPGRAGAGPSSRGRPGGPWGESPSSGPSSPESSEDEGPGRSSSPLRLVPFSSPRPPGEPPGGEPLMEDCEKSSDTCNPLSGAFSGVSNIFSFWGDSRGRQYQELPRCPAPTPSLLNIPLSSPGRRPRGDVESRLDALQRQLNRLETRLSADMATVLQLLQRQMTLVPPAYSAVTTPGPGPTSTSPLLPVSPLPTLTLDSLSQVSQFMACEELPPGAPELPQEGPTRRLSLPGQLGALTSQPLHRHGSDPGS
row,SMILES,"hERG current change (%, negative = inhibition) at 1uM [%]"
1,Cc1cccn2c(=O)c3cc(C(=O)NCc4ccco4)c(=N)n(C4CCCC4)c3nc12,-85.5
2,COc1ccc(C2NCCc3[nH]cnc32)cc1 (stereo not shown),0.887
3,CN(C(=O)CSc1nc2cc(C(=O)O)ccc2c(=O)n1Cc1ccccc1)C1CCS(=O)(=O)C1 (stereo not shown),17.6
4,COc1ccc(CCNC(=O)c2cc3c(=O)n4ccccc4nc3n(C3CCCCC3)c2=N)cc1,-67.6
5,CN(CCC#N)C(=O)COc1ccc(Br)cc1Cl,3.5
6,Cc1cccn2c(CN3CCSCC3)c(C(=O)N3CCOCC3)nc12,-1.36
7,Cc1ccc(NC(=O)c2ccsc2)cc1NS(C)(=O)=O,15.1
8,CCc1ccc2oc(-c3ccc(OC)cc3)cc(=[NH+]c3c(C)n(C)n(-c4ccccc4)c3=O)c2c1.F[B-](F)(F)F,-33.7
9,COCCCn1c(C(=O)N2CCOCC2)cc2c(=O)n3cccc(C)c3nc21,1.75
10,C[n+]1c2n(c3ccccc31)N=C(c1ccc(Br)cc1)CS2.[Br-],-53.1
11,CCOC(=O)c1[nH]c2ccc(Br)cc2c1NC(=O)CCN1CCC(C)CC1,-36.9
12,Cc1ccccc1NC(=O)N1CCN(C/C=C/c2ccccc2)CC1,11
13,CCOc1ccc2[nH]c3c(N4CCN(C(=O)c5ccco5)CC4)ncnc3c2c1,-3.41
14,Clc1ccc(-c2nnc(NCc3ccccc3)c3ccccc23)cc1,4.55
15,O=C1CC(N2CCN(C/C=C/c3ccccc3)CC2)C(=O)N1Cc1ccc(N2CCCC2=O)cc1 (stereo not shown),-13
16,Cc1nonc1NC(=O)CSc1nnc(-c2ccoc2C)n1C,9.71
17,Cc1cc(-c2ccccc2)cc(-c2ccccc2)[n+]1CCc1ccccc1.[O-][Cl+3]([O-])([O-])[O-],-78.4
18,COc1cc(Cl)ccc1OCc1cc(C(=O)N(C)CC2CCCCO2)no1 (stereo not shown),2.24
19,O=C(Nc1ccnn1C1CCN(Cc2ccc(C#CCCO)cc2)CC1)c1cccc(F)c1,-37.5
20,COc1cccc(-c2nc3n(n2)C(c2cccs2)C(C(=O)Nc2cccnc2)=C(C)N3)c1 (stereo not shown),-51.2

row,SMILES,"hERG current change (%, negative = inhibition) at 1uM [%]"
1,CCOc1ccccc1CN1CCN(C2CCSCC2)CC1CCO (stereo not shown),-7.19
2,O=C(N1CCN(CCO)CC1)N1c2ccccc2C=Cc2ccccc21,13
3,OC(COc1ccc(F)cc1Cl)CN1CCc2ccccc2C1 (stereo not shown),-10.6
4,COc1ccc(-c2nc(C#N)c(NCCc3ccccc3)o2)cc1OC,10.5
5,CC(=O)Nc1ccc(SCC(=O)Nc2ccccc2Oc2ccccc2)cc1,3.2
6,CN(C)CCNc1oc(COc2cccc(Cl)c2)nc1C#N,-4.66
7,CC1CC(C)CN(C(=S)SCc2nc(N)nc(Nc3ccccc3)n2)C1 (stereo not shown),7.72
8,COc1ccc(N=C2SC(C(=O)O)CC(=O)N2Cc2ccc(OC)c(OC)c2)cc1 (stereo not shown),10.8
9,CCc1oc(C(=O)O)cc1COC,-4.45
10,CN(CC(=O)Nc1ccc(Cl)c(Cl)c1)C(=O)C1CCCC1,5.9
11,CCNC(=O)c1ccc(NC(=O)CC2SC(N3CCCCC3)=NC2=O)cc1 (stereo not shown),-1.11
12,CCCCN(Cc1ccccc1)C1CCN(CCc2ccccc2)CC1,-13.4
13,Cc1ccc(NC(=O)CN(c2ccc(Cl)cc2)S(=O)(=O)c2cc([N+](=O)[O-])ccc2Cl)cc1,7.07
14,O=C(CN1CCN(c2ccc(O)cc2)CC1)Nc1ccc(SC(F)F)cc1,-78.4
15,CC1C(=O)NC(=O)C1c1ccccc1 (stereo not shown),13.3
16,CCOC(=O)C1(CC2CCCCO2)CCN(Cc2cn[nH]c2-c2cccc(F)c2)CC1 (stereo not shown),-27.2
17,O=C(c1ccco1)N1CCN(C(=O)C2CC(c3ccc(F)cc3)=NO2)CC1 (stereo not shown),-59.7
18,Cc1cc(C)c2c(CN3CCN(Cc4ccc5c(c4)OCO5)CC3)cc(=O)oc2c1,-50.3
19,COc1ccc(C(=O)Nc2ccccc2C(=O)Nc2ccc(C(=O)O)cc2)cc1,15
20,CCCn1c2ccc(C)cc2c2nnc(SCCN3CCOCC3)nc21,19

row,SMILES,"hERG current change (%, negative = inhibition) at 1uM [%]"
1,CC1CCCN(C(=O)CSc2cnc3ccccc3n2)C1 (stereo not shown),-9.88
2,Cc1ccccc1NS(=O)(=O)c1ccc(OCC(=O)NCc2ccccn2)cc1,3.12
3,O=C(Nc1ccc2oc(-c3ccc4ccccc4c3)nc2c1)c1ccc2c(c1)OCCO2,16.3
4,Cc1ccc(C)c(-n2c(SCC(=O)Nc3nonc3C)nnc2-c2ccoc2C)c1,9.3
5,CC(=O)c1ccc(C(=O)NC2CC(C)(C)Cc3c2cnn3-c2ccccc2)cc1 (stereo not shown),5.88
6,C/C(=N\OC(=O)c1ccc(Cl)cc1)c1nccs1,9.4
7,CCOC(=O)N1CCN(CC(=O)Nc2c(C(=O)OC)[nH]c3ccccc23)CC1,7.01
8,COc1ccc(N2CCc3c(C)nc4c(OC)cc(OC)cc4c32)cc1,-52.7
9,CCn1c(=N)n(CC(O)COc2cccc(C)c2)c2ccccc21.Cl (stereo not shown),-16
10,CCOC(=O)c1ccc(NC(=O)CSc2ccc(-c3ccncc3)nn2)cc1,9.76
11,COc1ccc(/C=C/CN2CCC(n3nccc3NC(=O)C3CCCC3)CC2)cc1,-92.1
12,O=C(CN1CCN(C(=O)c2ccccc2)CC1)Nc1ccccc1,3.18
13,COc1cccc(-n2c(SCC(=O)NC(C)(C)C)nnc2-c2ccoc2C)c1,-3.46
14,COc1ccc(NC(=S)N2CCN(C(=O)c3ccco3)CC2)c(OC)c1,8.24
15,CCc1cc2c(NCCN3CCCCC3)ncnc2s1.Cl,-55.9
16,Cc1cccn2c(=O)c3cc(C(N)=S)c(=N)n(CCCOC(C)C)c3nc12,-77.8
17,CCOC(=O)C1(CCOc2ccccc2)CCN(Cc2ccncc2)CC1,-23.5
18,O=[N+]([O-])c1ccc(N2CCN(Cc3ccc4c(c3)OCO4)CC2)nc1,-29.2
